# Rows were chosen to be rich in hits. Some 2.4% of all compounds tested hit in one or more screens of this group.
# TDP1 block = qHTS Assay for Inhibitors of Tyrosyl-DNA Phosphodiesterase (TDP1) | actives 0.28% (n = 350,000) | recombinant TDP1, AlphaScreen DNA substrate cleavage | Potency, µM (series often up to 130 µM), inactives show top-dose activity change, negative = inhibition, actives largely listed as inhibitors | AID 485290, 2010 | Tyrosyl-DNA phosphodiesterase 1 (Homo sapiens), Q9NUW8; also: % is scaled to controls: 0 for no effect and ±100 for the full control effect; nearly all actives have a fitted effect of over 40% in size
#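 Recombinant human Tdp1 (E. coli-expressed, 1 nM final) preincubated with compounds 15 min at room temperature, then 5'-biotin/3'-phosphotyrosine-FITC DNA substrate (15 nM final) added for 5 min. AlphaScreen beads (10 ug/ml final) added 10 min; cleavage lowers signal.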
# Pol kappa inh = qHTS for Inhibitors of Polymerase Kappa. DNA polymerase kappa (Homo sapiens), Q9UBT6. purified Pol kappa, fluorescent DNA synthesis assay, 10 min. Potency, µM (series often up to 107 µM), without a hit: at the top dose activity, negative = inhibition, most hits filed as inhibitors. actives 0.53% (n = 400,000). AID 588579, 2011; also: % is scaled to controls: 0 for no effect and ±100 for the full control effect
#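 10 nM Pol kappa was preincubated with compounds for 15 min at room temperature. Reaction started with 50 nM (final) substrate. Fluorescence read kinetically at 0 and 10 min.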
# FEN1 inh = qHTS Assay for the Inhibitors of Human Flap endonuclease 1 (FEN1). Potency, µM (top dose mostly 114 µM), for the others: at the top dose activity change, negative = inhibition, usual class: inhibitors. Recombinant FEN1 flap cleavage, fluorescence, 15 min. AID 588795, 2011. actives 0.35% (n = 390,000); also: % is scaled to controls: 0 for no effect and ±100 for the full control effect; nearly all actives have a fitted effect of over 65% in size
# Target sequence (P39748 whole entry, looked up): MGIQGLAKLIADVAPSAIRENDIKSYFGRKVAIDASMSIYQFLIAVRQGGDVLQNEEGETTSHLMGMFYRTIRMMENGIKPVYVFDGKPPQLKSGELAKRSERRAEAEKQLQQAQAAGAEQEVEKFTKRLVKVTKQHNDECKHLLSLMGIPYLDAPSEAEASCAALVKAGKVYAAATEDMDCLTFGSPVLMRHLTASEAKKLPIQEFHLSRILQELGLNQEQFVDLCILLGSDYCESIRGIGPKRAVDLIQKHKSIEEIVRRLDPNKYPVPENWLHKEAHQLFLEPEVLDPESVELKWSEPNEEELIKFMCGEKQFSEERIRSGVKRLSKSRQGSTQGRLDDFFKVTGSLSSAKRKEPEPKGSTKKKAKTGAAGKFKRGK
#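 Concentration–response screening of FEN1 (10 nM): 15 min compound preincubation at room temperature, reaction started with 50 nM substrate and read at 0 and 15 min. Corrected, normalized data were fitted by a four-parameter Hill equation.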
# Pol iota inh = qHTS for Inhibitors of Polymerase Iota; DNA polymerase iota (Homo sapiens), Q9UNA4; Pol iota fluorescent replication assay, 10 min; Potency, µM (doses to about 115 µM), for the others: top-dose activity, negative = inhibition, actives largely listed as inhibitors; actives 1% (n = 390,000)
#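 Fluorescent replication assay read twice, at 0 min and 10 min after adding 50 nM (final) substrate. Enzyme (10 nM) and compounds were first incubated 15 min at room temperature; enzyme-free buffer wells were negative controls.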
# POLB inh = qHTS Assay for Inhibitors of DNA Polymerase Beta; P06746; Pol beta primer extension/strand displacement, fluorescence kinetic; Potency, µM (highest dose often 114 µM), for the others: top-dose activity change, negative = inhibition, hits mostly inhibitors; actives 1.3% (n = 340,000); AID 485314, 2010; also: % is scaled to controls: 0 for no effect and ±100 for the full control effect
#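 Enzyme-only controls used 10 nM Pol beta; buffer lacking enzyme served as negative control. Compound preincubated 15 min, then 50 nM substrate added; 0 and 10 min reads at room temperature.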
# Pol eta inh = qHTS for Inhibitors of Polymerase Eta. DNA polymerase eta (Homo sapiens), Q9Y253. recombinant Pol eta, fluorescent DNA replication assay. Potency, µM (titrated, usually from 114 µM), for inactives: at the top dose activity change, negative = inhibition, usual class: inhibitors. actives 1.2% (n = 390,000). AID 588591, 2011; also: % is scaled to controls: 0 for no effect and ±100 for the full control effect
#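 Fluorescent replication assay: 50 nM final substrate added after a 15 min room-temperature compound preincubation with 10 nM enzyme. Signal taken at 0 min and again at 10 min.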
# An asterisk follows results filed as active; ? = inconclusive; · = not tested or not shown; [ ] = dose if it differs, or a comment. Calls follow the shape of the dose curve; as a rule, active = well fitted curve in the direction sought with a large enough effect; inconclusive = small, poorly fitted or top-dose-only effect, or another doubt; inactive = no such curve, though single readings can be large; an effect the other way counts as inactive or inconclusive. Potency is read from the fitted curve at half-maximal effect.
SMILES,TDP1 block,Pol kappa inh,FEN1 inh,Pol iota inh,POLB inh,Pol eta inh
COc1ccccc1-n1c(=S)[nH]c2c(sc(=S)n2-c2ccccc2C)c1=O,7.4%,-8.0%,15.4%,-31.8%,?,-21.1%
COc1cc(C)ccc1OCCOc1cc(C)ccc1Cl,-2.9%,-8.4%,-3.2%,4.9%,12.6µM*,-26.8%
CC(C)(C)OC(=O)NCC(=O)NNC(=O)c1cc2ccccc2[nH]1,0.4%,·,·,·,·,·
CC1=C(C(=O)NCc2ccc(Cl)cc2)C2(CCCCC2)OC1=O,0.0%,1.6%[60.1 µM],-14.6%,14.0%,13.0%,-9.2%
COc1ccc(/C=N/NC(=O)c2cc(C(C)(C)C)[nH]n2)cc1COc1ccc(F)cc1F,6.9%,-7.8%,-18.4%,89.1µM*,4.1%,-15.6%
COc1cc(Cl)cc(CN2CCC(CCC(=O)NC3CC3)CC2)c1OC,·,2.8%,-9.4%,1.5%,24.4%,6.4%
Cc1c(C)c2ccc(OC(C)C(=O)N[C@@H](Cc3c[nH]c4ccccc34)C(=O)O)c(C)c2oc1=O (stereo partly specified),·,-0.3%,9.7%,-4.8%,30.3%,-3.3%
CCc1cc(=O)oc2cc(C)c(CN3CCCC(C)C3)c(O)c12 (stereo unspecified),·,10µM*,50.1µM*,3.55µM*,3.16µM*,35.5µM*
C=C(C)C1CC=C(C)/C(=N/NC(=O)CNc2ccc(OCC)cc2)C1 (stereo unspecified),10.5%,0.2%,-6.3%,89.1µM*,-1.6%,-2.8%
COc1ccc(/C=N\NC(=O)c2ccccc2F)cc1COc1ccc(F)cc1,-0.1%,-5.7%,-12.9%,-6.6%,39.1%,-5.9%
O=C1OC2(c3cc(I)c(O)c(I)c3Oc3c2cc(I)c(O)c3I)c2c(Cl)c(Cl)c(Cl)c(Cl)c21,29.2%,7.52µM*,·,·,·,·
Cn1c(SCCOc2ccccc2)nnc1-c1ccc(NC(=O)CCc2ccccc2)cc1,·,3.8%,2.2%,29.7%,·,·
COc1ccc(N(C(=O)CNC(=O)c2ccco2)C(C(=O)NC2CCCCC2)c2cccnc2)cc1 (stereo unspecified),·,-2.9%,15.6%,26.4%,16.7%,-20.3%
C1=Cc2ccccc2/C1=C\c1cccc(/C=C2\C=Cc3ccccc32)c1,·,?,35.5µM*,?,·,·
COc1cc(OC)c(N2CC(C(=O)NCCC3=CCCCC3)CC2=O)cc1Cl (stereo unspecified),1.5%,-0.9%,3.7%,-14.5%,·,-7.6%
COc1ccc(CCC(C)N2CCC(Oc3ccc(C(=O)N4CCCC4)cc3)CC2)cc1 (stereo unspecified),4.9%,-3.3%,29.8%,89.1µM*,-3.3%,-13.3%
CCN(CC)C(=O)Oc1ccc2c(c1)O/C(=C\c1ccco1)C2=O,·,-11.8%,-25.8%,?,44.7µM*,-25.8%
CCc1ccc(S(=O)(=O)/N=C2\C=C(Nc3ccc(O)cc3)C(=O)c3ccccc32)cc1,13.2%,-22.6%,-15.3%,12.6µM*,?,?
COc1ccc(-n2nnc(-c3nsc(NC(=O)c4cccc(C)c4)n3)c2C)cc1OC,-7.9%,-1.0%,-15.0%,?,40.6%,-2.7%
S=C(NCCc1ccccc1)N1CCN(C(c2ccccc2)c2ccccc2)CC1,0.6%,-2.8%,-5.8%,-5.6%,89.1µM*,-8.8%
O=c1c2ccccc2nc(/C=C/c2ccc([N+](=O)[O-])o2)n1CCCO,-3.2%,1.1%,4.1%,-27.6%,?,15.8µM*
CCOc1ccc(Oc2nc(NC)nc(N3CCOCC3)n2)nn1,2.3%,0.9%,-1.2%,4.4%,3.2%,4.6%
COc1cc(/C=N/N=C2/C(=O)Nc3ccccc32)ccc1O,3.5%,-18.0%,-29.3%,24.8%,9.9%,?
N#CC1=C2SCN(C3CCCCC3)CN2C(=O)CC1c1ccc(F)cc1 (stereo unspecified),4.7%,-15.8%,-2.8%,25.1µM*,-16.4%,-19.4%
CCOC(=O)C1CCN(C(=O)Cn2c(-c3cccs3)cc3cc(Cl)ccc32)CC1,1.2%,-0.3%,-16.1%,15.7%,18.6%,-16.0%
SMILES,TDP1 block,Pol kappa inh,FEN1 inh,Pol iota inh,POLB inh,Pol eta inh
Cc1ccc(N=C2NC(=O)/C(=C\c3ccco3)S2)cc1,-2.6%,?,-5.0%,31.6µM*,?,14.1µM*
Cc1ccc(C)c(NC(=O)Cn2nnc(C(=O)NCc3ccccc3Cl)c2N)c1,0.0%,-11.1%[60.1 µM],11.7%,?,35.5µM*,-16.1%
O=C(COC(=O)Cc1c(Cl)cccc1Cl)NCc1ccco1,-11.5%,?,13.7%,44.7µM*,·,35.5µM*
Cc1cc(C)c(NC(=O)Cn2nnc(-c3nc(-c4ccncc4)no3)c2N)c(C)c1,5.6%,0.7%,-2.2%,19.8%,14.7%,·
O=C(NNC(=O)c1cccs1)c1cccc(F)c1,0.5%,-21.9%,2.4%,?,7.4%,0.8%
O=C1CCCC2=C1C(c1ccncc1)c1c(nc(SCc3ccccc3Cl)[nH]c1=O)N2 (stereo unspecified),2.3%,-38.7%,-15.0%,-0.9%,?,?
COCCNC(=S)Nc1ccc2nsnc2c1,1.1%,-12.7%,3.0%,20µM*,43.0%,-5.7%
CC(=O)Nc1ccc(C(=O)OCC(=O)N(c2ccccc2)C2CCCCC2)cc1,0.2%,-9.7%,5.3%,-0.2%,·,-23.8%
Cc1ccc2onc(CC(=O)Nc3cc(F)ccc3F)c2c1,1.3%,?,-0.8%,?,24.6%,·
Cc1cccc(C(=O)OCC(=O)NCc2ccco2)c1,·,?,-15.6%,79.4µM*,·,15.8µM*
Cc1c(C(=O)N(Cc2ccco2)Cc2cccs2)oc2ccccc12,-0.3%,?,-10.1%,39.8µM*,·,?
COc1ccc(CNC(=O)CSc2ncc(S(=O)(=O)c3ccc(Br)cc3)c(=O)[nH]2)cc1,0.0%,-13.0%,-17.4%,-20.5%,16.6%,-10.6%

# High-throughput results: PubChem, National Center for Advancing Translational Sciences (NCATS)
